High-throughput results deposited in PubChem BioAssay by The Scripps Research Institute Molecular Screening Center.
IDE cell inh: inhibits human insulin-degrading enzyme in HEK cells. inhibition, % at 5.59 µM. hit rate 0.41% among 320,000. FAbetaB cleavage, fluorescence polarization;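 active = percent inhibition above the average of all tested compounds plus 3 SD, set per screening campaign, cut at about 16% in these data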;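 also: IDE supplied by intact live HEK cells; FP after avidin binding of uncleaved biotin substrate so inhibition keeps polarization high; 0% = DMSO wells and 100% = 60 µM reference IDE inhibitor Ii1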
Target sequence (P14735 whole entry, looked up): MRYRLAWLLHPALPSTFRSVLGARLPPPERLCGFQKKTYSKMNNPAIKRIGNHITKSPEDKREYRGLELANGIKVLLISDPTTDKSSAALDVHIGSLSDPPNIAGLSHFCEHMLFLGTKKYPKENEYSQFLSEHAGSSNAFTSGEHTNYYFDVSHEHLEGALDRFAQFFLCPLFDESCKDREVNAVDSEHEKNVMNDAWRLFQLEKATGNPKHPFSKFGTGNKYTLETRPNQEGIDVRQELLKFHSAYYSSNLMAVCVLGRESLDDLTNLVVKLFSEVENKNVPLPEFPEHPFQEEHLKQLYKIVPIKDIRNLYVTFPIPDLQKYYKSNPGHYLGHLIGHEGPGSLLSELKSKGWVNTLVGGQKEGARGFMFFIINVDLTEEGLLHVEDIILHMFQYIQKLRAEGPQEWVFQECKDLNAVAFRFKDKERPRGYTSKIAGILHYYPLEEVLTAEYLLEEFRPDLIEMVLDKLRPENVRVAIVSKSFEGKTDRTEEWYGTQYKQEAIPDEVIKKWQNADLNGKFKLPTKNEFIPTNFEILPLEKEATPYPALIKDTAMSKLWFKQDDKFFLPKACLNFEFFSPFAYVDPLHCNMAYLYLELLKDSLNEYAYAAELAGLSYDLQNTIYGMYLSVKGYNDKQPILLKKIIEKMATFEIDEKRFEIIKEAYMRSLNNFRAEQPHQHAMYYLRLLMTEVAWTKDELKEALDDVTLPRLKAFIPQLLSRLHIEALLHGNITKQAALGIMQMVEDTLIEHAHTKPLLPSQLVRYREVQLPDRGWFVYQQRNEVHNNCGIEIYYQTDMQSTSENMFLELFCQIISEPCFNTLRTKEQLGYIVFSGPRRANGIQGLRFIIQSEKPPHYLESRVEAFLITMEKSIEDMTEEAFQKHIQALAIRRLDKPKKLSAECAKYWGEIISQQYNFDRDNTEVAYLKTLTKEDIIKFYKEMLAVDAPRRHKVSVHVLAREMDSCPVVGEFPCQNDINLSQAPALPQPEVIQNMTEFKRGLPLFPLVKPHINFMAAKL
IDE cell activ: IDE (human) activation, cell-based; P14735; HEK cells, FAbeta-B cleavage, fluorescence polarization; 0% vehicle, 100% cell-free pure enzyme wells; activation, % at 5.96 µM; hit rate 0.073% among 340,000;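 active = activation above the mean of all tested compounds plus 3 SD, set per screening campaign, cut at about 17% in these data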
Cardiac RTF inh: cardiac RTF calcium desensitization | inhibition, % at 7.15 µM | IANBD-labeled cardiac RTF, Ca2+ fluorescence | P19429+P45379 | hit rate 0.12% among 340,000;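 active = inhibition above the mean inhibition of all tested compounds plus 3 SD, cut at about 17% in these data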;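 also: assay run at fixed EC70 calcium of 1.6 mM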
cardiac RTF act: cardiac RTF calcium sensitization; P19429+P45379; IANBD-labeled TnC RTF fluorescence at EC20 calcium; 0% EC20 calcium, 100% full calcium; activation, % at 7.2 µM; hit rate 0.24% among 340,000; AID 493008;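 active = activation above the mean over all tested compounds plus 3 SD, cut at about 30% in these data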;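 also: rise in fluorescence read as greater calcium sensitivity of cardiac thin filaments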
RTF inh confirm: confirmation of inhibitors of cardiac thin filament calcium sensitivity. reconstituted cardiac thin filaments, calcium sensitivity fluorescence. shares compounds with Cardiac RTF inh. hit rate 8% among 360. inhibition, % at 7.15 µM; in the data active = inhibition above about 18%
* marks the source's active call; other numbers are inactive results. Shown are actives, neighbours in structure and some others; about 0.71% of the full set was active somewhere.

`NS(=O)(=O)c1cccc(NC(=O)CSc2nnc3n2CCCCC3)c1` gave IDE cell inh 5, IDE cell activ -3, Cardiac RTF inh -2 and cardiac RTF act -1.
`Nc1ccc(-c2nc3ccc(N)cc3[nH]2)cc1` gave IDE cell inh 1, IDE cell activ 3, Cardiac RTF inh 1 and cardiac RTF act 3.
CCCc1ccc(C2=Nn3c(nnc3C(C)C)SC2)cc1 was read as IDE cell inh -4, IDE cell activ 0, Cardiac RTF inh 6 and cardiac RTF act -3.
COc1ccc(C(=O)Nc2ccc(C)cc2C(=O)c2ccccc2)c(OC)c1 was read as IDE cell inh 7, IDE cell activ 4, Cardiac RTF inh 17*, cardiac RTF act 8 and RTF inh confirm -2.
`C/C(=N\NC(=S)NCc1ccccc1)c1ccc(C)o1` gave IDE cell inh 2, IDE cell activ -2, Cardiac RTF inh 21*, cardiac RTF act -4 and RTF inh confirm -2.
Screening Cc1ccccc1-n1c(=O)cc(N2CCc3ccccc32)[nH]c1=O returned IDE cell inh 1, IDE cell activ 3, Cardiac RTF inh -2 and cardiac RTF act 1.
Cc1ccc(C)c(N(C(=O)CNC(=O)c2ccco2)C(C(=O)NC2CCCCC2)c2cccnc2)c1 (configuration not stated) was read as IDE cell inh -3, IDE cell activ -2, Cardiac RTF inh 6 and cardiac RTF act -5.
Screening C[n+]1ccc(/C=C/c2ccc(Br)cc2)cc1 returned IDE cell inh 1, IDE cell activ 3, Cardiac RTF inh -1 and cardiac RTF act 1.
For CCc1nnc(NC(=O)CSc2nnc3nc(C)cc(C)n23)s1 the results were IDE cell inh 5, IDE cell activ -7, Cardiac RTF inh 2 and cardiac RTF act 2.
Screening O=C(Nc1cccc2ccccc12)NC(Cc1ccccc1)C(=O)O (configuration not stated) returned IDE cell inh -1, IDE cell activ 5, Cardiac RTF inh -1 and cardiac RTF act -3.
For Cc1nnc(SCC(=O)NCCN2C(=O)CSC2=O)n1-c1ccccc1 the results were IDE cell inh 1, IDE cell activ 5, Cardiac RTF inh 23*, cardiac RTF act -5 and RTF inh confirm -1.
CCCOC(=O)c1ccc(NC(=O)c2c(Cl)ccc(Cl)c2OC)cc1 was read as IDE cell inh -1, IDE cell activ -1, Cardiac RTF inh 21*, cardiac RTF act -6 and RTF inh confirm -2.
Cc1cc([N+](=O)[O-])cc2c1NC(=O)C2(O)N1CCCC(C)C1 (configuration not stated) was read as IDE cell inh 3, IDE cell activ 0, Cardiac RTF inh -10 and cardiac RTF act -7.
`COc1ccccc1CN(C)CC(=O)Nc1ccc(Cl)cc1C(F)(F)F` gave IDE cell inh 6, IDE cell activ 8, Cardiac RTF inh 18*, cardiac RTF act 3 and RTF inh confirm -3.
CCOC(=O)[C@H](CCc1ccccc1)N[C@@H](C)C(=O)N1C(C(=O)O)C[C@@H]2CCC[C@@H]21 (some centres not stated) was read as IDE cell inh 2, IDE cell activ 5, Cardiac RTF inh 23*, cardiac RTF act 2 and RTF inh confirm -3.
For O=C(O)COc1ccc(/C=N/NC(=O)c2ccc(-c3csc(Nc4ccc(Cl)cc4)n3)cc2)cc1 the results were IDE cell activ 0, Cardiac RTF inh 34*, cardiac RTF act -22 and RTF inh confirm 18*.
`Cc1cc(C)n2c(SCC(=O)Nc3cc(C)on3)nnc2n1` gave IDE cell inh -1, IDE cell activ 2, Cardiac RTF inh 18*, cardiac RTF act -4 and RTF inh confirm -5.
Screening COc1cccc(-n2c(C)c3c(OC)cccc(=O)c3c2C)c1 returned IDE cell inh -2, IDE cell activ 0, Cardiac RTF inh 25*, cardiac RTF act 1 and RTF inh confirm -5.
For CCOc1ccc(C2C(C(=O)c3cccs3)=C(O)C(=O)N2Cc2cccnc2)cc1 (configuration not stated) the results were IDE cell inh 2, IDE cell activ 7, Cardiac RTF inh 19*, cardiac RTF act 6 and RTF inh confirm 1.
For CCN1/C(=C/C=C/c2sc3ccccc3[n+]2CC)Sc2ccccc21 the results were IDE cell inh 8, IDE cell activ -2, Cardiac RTF inh -7 and cardiac RTF act 19.
